A selection: hits, their analogues and other compounds. The true share with any hit is near 17%.
TDP1 cell noCPT = qHTS for Inhibitors of human tyrosyl-DNA phosphodiesterase 1 (TDP1): qHTS in cells in absence of CPT; AID 686978, 2013; Potency, µM (top dose mostly 46.2 µM), inactives show top-dose activity change, negative = growth inhibition, hits mostly inhibitors; 420,000 tested, 15% active; DT40 Tdp1-/- hTDP1 cells, no CPT, ATP luminescence, 48 h; note: % is set by controls: 0 for no effect and ±100 for the full control effect; nearly all actives have a fitted effect of over 55% in size
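Camptothecin absent (DMSO only). Human TDP1-complemented DT40 knockout cells, 400 cells/well, 37 °C for minimum 48 hr; ATP measured via CellTiter-Glo, 30 min dark incubation, luminescence.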
HT1080NT lethal = kills 2HG-producing HT-1080-NT fibrosarcoma cells | AID 686970 | HT-1080-NT fibrosarcoma viability, CellTiter-Glo ATP luminescence, 48 h | 360,000 tested, 1.6% active | Potency, µM (series often up to 46.1 µM), without a hit: at the top dose activity, negative = less viability, most hits filed as cytotoxic;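 note: NT is the 2HG producing partner of a matched IDH1 knockdown line; 0% = DMSO-treated cells and -100% = media-only wells without cells; nearly all actives have a fitted effect of over 55% in size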
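Fibrosarcoma NT cells, 750 per well in 5% FBS RPMI, were exposed to compound for 48 hours. Viability: CellTiter-Glo luminescence.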
TGFb SMAD3 inh = blocks TGF-b signaling. HepG2 CAGA-GFP TGF-b/SMAD3 reporter, GFP fluorescence, 18 h; TGF-beta stimulated, 500 pg/mL final. Potency, µM (titrated, usually from 46.1 µM), without a hit: at the highest dose activity, negative = inhibition, most hits filed as inhibitors. 410,000 tested, 1.2% active. AID 588855; note: % is set by controls: 0 for no effect and ±100 for the full control effect; nearly all actives have a fitted effect of over 65% in size
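GFP signal (ex488/em500-530) from TGF-beta-stimulated HEPG2 CAGA-GFP cells, 500 pg/mL final, 18 h at 37 degrees C in DMEM plus 1% FBS, normalized to unstimulated and DMSO-stimulated controls.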
HT1080 IDH1KD tx = HT-1080 IDH1 knockdown cell toxicity (counter line); Potency, µM (top dose mostly 46.1 µM), without a hit: at the top dose activity, negative = toxicity, most hits filed as cytotoxic; 360,000 tested, 2% active; HT-1080 IDH1 knockdown viability, ATP luminescence, 48 h;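 note: 0% = DMSO wells and -100% = cell-free medium wells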
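Viability of IDH1-knockdown HT-1080 fibrosarcoma cells was assessed by CellTiter-Glo after 48 h at 37 °C with titrated compound; concentration-effect curves were classified by fit quality and response size.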
HepG2 tox = counter-screen for TGF-b inhibitors: cytotoxicity in HepG2 cells. HepG2 CAGA-GFP viability, ATP luminescence, 18 h. Potency, µM (top dose mostly 46.1 µM), for inactives: at the highest dose activity change, negative = cytotoxicity, hits mostly cytotoxic. 410,000 tested, 0.76% active. AID 588856
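CellTiter-Glo luminescence gave cytotoxicity after 18 hours at 37 degrees C. The cells were HepG2 CAGA-GFP in 1% FBS DMEM, stimulated with 500 pg/mL TGF-beta after compound addition. %Activity was normalised to no-cell wells (complete cell-killing) and DMSO (no toxicity), and curves were fitted and classified.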
DT40 TDP1 CPT = growth inhibition of DT40 Tdp1-/-;hTDP1 cells with camptothecin (screen for TDP1 inhibitors); chicken DT40 Tdp1-/-;hTDP1 cells + 20 nM CPT, ATP luminescence, 48 h; Potency, µM (top dose mostly 46.2 µM), without a hit: at the top dose activity change, negative = growth inhibition, usual class: inhibitors; 420,000 tested, 12% active; AID 686979; note: % is set by controls: 0 for no effect and ±100 for the full control effect; nearly all actives have a fitted effect of over 55% in size
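Chicken DT40 Tdp1-/- cells stably complemented with human TDP1 were seeded at 400 cells/well in medium containing 20 nM camptothecin, exposed to pin-transferred compounds, and grown at 37 °C for at least 48 hr. Viability was read as ATP luminescence.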
Active calls of the source: *; [ ] = remark or other dose. Calls come from the whole dose curve; as a rule, active = well fitted curve in the direction sought with a large enough effect; inconclusive = small, poorly fitted or top-dose-only effect, or another doubt; inactive = no such curve, though single readings can be large; an effect the other way counts as inactive or inconclusive. Potency is the fitted concentration of half-maximal effect.

CN(CC(=O)Nc1ccccc1Cl)CC(=O)Nc1sc2c(c1C(N)=O)CCC2 was read as TDP1 cell noCPT 18.4µM*, HT1080NT lethal -12.2%, TGFb SMAD3 inh inconclusive, HT1080 IDH1KD tx -1.8%, HepG2 tox -25.1% and DT40 TDP1 CPT 25.9µM*.
For CCOc1c(Cl)cnn(-c2ccc(C)cc2)c1=O the results were TDP1 cell noCPT inconclusive, HT1080NT lethal 19.5%, TGFb SMAD3 inh 3.6%, HT1080 IDH1KD tx 18.6%, HepG2 tox 11.5% and DT40 TDP1 CPT -22.8%.
`COc1ccc(-c2cc([C@H]3[C@@H]4C=CCC[C@@]4(C)C(=O)N3Cc3ccccc3)ccc2F)cc1` gave TDP1 cell noCPT 25.9µM*, HT1080NT lethal -22.4%, TGFb SMAD3 inh inconclusive, HT1080 IDH1KD tx inconclusive, HepG2 tox 0.9% and DT40 TDP1 CPT inconclusive.
`COc1cccc(-c2cc(C(=O)NCCCn3ccnc3)c3ccccc3n2)c1` gave TDP1 cell noCPT inconclusive, HT1080NT lethal -2.7%, TGFb SMAD3 inh inconclusive, HT1080 IDH1KD tx 3.6%, HepG2 tox -1.9% and DT40 TDP1 CPT -27.6%.
COc1ccc(Cn2nnc3c(=O)[nH]c(C4CCCN(C(=O)c5ccccc5)C4)nc32)cc1 (stereo not drawn) was read as TDP1 cell noCPT -23.0%, HT1080NT lethal 0.2%, TGFb SMAD3 inh -1.2%, HT1080 IDH1KD tx -1.3%, HepG2 tox -8.0% and DT40 TDP1 CPT -28.8%.
`Cc1ccc(C)c(N2CCN(C(=O)C3CCCN(c4ncnc5c4nc4n5CCCCC4)C3)CC2)c1` (stereo not drawn) gave TDP1 cell noCPT 23.1µM*, HT1080NT lethal 16.3%, TGFb SMAD3 inh 17.8µM*, HT1080 IDH1KD tx 17.3%, HepG2 tox -45.3% and DT40 TDP1 CPT 16.4µM*.
Screening CCC(=O)N1CCc2cc(CNS(=O)(=O)c3cc(OC)ccc3OC)ccc21 returned TDP1 cell noCPT -1.4%, TGFb SMAD3 inh -1.1%, HepG2 tox -2.4% and DT40 TDP1 CPT -0.6%.
For C/C=C/COC(=O)c1[nH]c2c(c1C)C(=O)CC(c1ccc(N(C)C)cc1)C2 (stereo not drawn) the results were TDP1 cell noCPT 16.4µM*, HT1080NT lethal -17.8%, TGFb SMAD3 inh -6.8%, HT1080 IDH1KD tx -26.8%, HepG2 tox -22.8% and DT40 TDP1 CPT 25.9µM*.
CC(C)(C)C(=O)NNC(=O)c1cnccn1 was read as TDP1 cell noCPT 12.3%, HT1080NT lethal 3.3%, TGFb SMAD3 inh 1.4%, HT1080 IDH1KD tx 0.5%, HepG2 tox -4.7% and DT40 TDP1 CPT -13.2%.
Screening O=[N+]([O-])c1ccc(Nc2nc(N3CCOCC3)nc(N3CCOCC3)n2)cc1 returned TDP1 cell noCPT inconclusive, HT1080NT lethal 21.6%, TGFb SMAD3 inh 19.8%, HT1080 IDH1KD tx 24.3%, HepG2 tox 16.5% and DT40 TDP1 CPT inconclusive.
For CCOc1ccc(-c2cc(C(=O)NCCc3ccccc3)c3c(-c4ccc(C)cc4)[nH]nc3n2)cc1 the results were TDP1 cell noCPT 14.6µM*, TGFb SMAD3 inh -8.0%, HepG2 tox -0.7% and DT40 TDP1 CPT 11.6µM*.
`CN(C)c1ccc(-c2ccnc3c2CC(C)(C(=O)Nc2ccc(Cl)c(C(F)(F)F)c2)O3)cc1` (stereo not drawn) gave TDP1 cell noCPT 5.17µM*, HT1080NT lethal inconclusive, TGFb SMAD3 inh inconclusive, HT1080 IDH1KD tx inconclusive, HepG2 tox -37.3% and DT40 TDP1 CPT inconclusive.
Screening CC(Sc1nc(-c2ccccc2)c(-c2ccccc2)[nH]1)C(=O)NCC1CCCO1 (stereo not drawn) returned TDP1 cell noCPT 23.1µM*, HT1080NT lethal -9.7%, TGFb SMAD3 inh -3.4%, HT1080 IDH1KD tx -2.5%, HepG2 tox 1.3% and DT40 TDP1 CPT inconclusive.
Screening COc1ccc(OC)c(NC(=O)COC(=O)CCCN2C(=O)c3ccccc3C2=O)c1 returned TDP1 cell noCPT 1.9%, HT1080NT lethal 6.8%, TGFb SMAD3 inh 12.9%, HT1080 IDH1KD tx 15.5%, HepG2 tox 16.5% and DT40 TDP1 CPT -5.9%.
COc1cccc(CN(C)C(=O)c2cccc(S(=O)(=O)N3CCN(Cc4ccccc4)CC3)c2)c1OC was read as TDP1 cell noCPT 16.4µM*, HT1080NT lethal inconclusive, TGFb SMAD3 inh -11.8%, HT1080 IDH1KD tx -22.0%, HepG2 tox -34.0% and DT40 TDP1 CPT 13µM*.
For COC(=O)c1ccc(C(=S)NCC2(N(C)C)CCCCC2)cc1 the results were TDP1 cell noCPT -23.1%, HT1080NT lethal -0.7%, TGFb SMAD3 inh 8.5%, HT1080 IDH1KD tx 2.8%, HepG2 tox -5.0% and DT40 TDP1 CPT -23.2%.
CCCCC/C=C\C[C@@H](O)/C=C/C=C/C=C\[C@@H](O)CCCC(=O)O was read as TDP1 cell noCPT -3.6%[0.628 µM] and DT40 TDP1 CPT -4.1%[0.628 µM].
COc1ccc(C(=O)NNc2ncnc3c2cnn3-c2ccc(C)cc2C)cc1 was read as TDP1 cell noCPT inconclusive, TGFb SMAD3 inh inconclusive, HepG2 tox -17.2% and DT40 TDP1 CPT inconclusive.
Screening Cc1ccc(NC(=O)CN(C)C(=O)COC(=O)C2=COCCO2)cc1 returned TDP1 cell noCPT 0.3%, HT1080NT lethal 6.1%, TGFb SMAD3 inh 10.1%, HT1080 IDH1KD tx 12.0%, HepG2 tox 0.0% and DT40 TDP1 CPT -3.4%.
`Cc1cccc(Nc2nc(N3CCCCC3)nc(N3CCCCC3)n2)c1` gave TDP1 cell noCPT -15.1%, HT1080NT lethal -18.6%, TGFb SMAD3 inh -10.4%, HT1080 IDH1KD tx 0.0%, HepG2 tox -31.3% and DT40 TDP1 CPT -17.8%.
Fc1ccc(Oc2ccc3nnc(C(F)(F)F)n3n2)cc1 was read as TDP1 cell noCPT -6.5%, HT1080NT lethal -1.2%, TGFb SMAD3 inh 6.7%, HT1080 IDH1KD tx -3.8%, HepG2 tox -1.2% and DT40 TDP1 CPT -24.3%.
`CCN(CC)C(=O)c1sc2c(c1C)c(=O)n(Cc1ccccc1)c(=O)n2Cc1ccccc1C` gave TDP1 cell noCPT inconclusive, TGFb SMAD3 inh -25.5%, HepG2 tox -18.6% and DT40 TDP1 CPT inconclusive.
Screening N#CCc1ccc(NC(=O)Nc2cccc(Cl)c2)cc1 returned TDP1 cell noCPT inconclusive, HT1080NT lethal -1.7%, TGFb SMAD3 inh 0.0%, HT1080 IDH1KD tx 2.3%, HepG2 tox -27.7% and DT40 TDP1 CPT 16.4µM*.
Cc1cc2oc(=O)cc(Cn3ncc(Cl)c(Cl)c3=O)c2cc1Cl was read as TDP1 cell noCPT 3.26µM*, HT1080NT lethal inconclusive, TGFb SMAD3 inh inconclusive, HT1080 IDH1KD tx 3.26µM*, HepG2 tox -29.6% and DT40 TDP1 CPT 3.26µM*.
CC(C(=O)NCc1ccccc1Cl)N1C(=O)c2ccccc2C1=O (stereo not drawn) was read as TDP1 cell noCPT 4.1%, HT1080NT lethal 12.6%, TGFb SMAD3 inh 10.2%, HT1080 IDH1KD tx 15.5%, HepG2 tox -9.9% and DT40 TDP1 CPT -10.1%.
